# Results from the supplement of paper PMC12067093, “Discovery and optimisation of a covalent ligand for TRIM25 and its application to targeted protein ubiquitination” (Chemical Science, 2025).
# About 21,000 targets were measured; listed, in parts, are those with the largest changes and a random draw of the rest.
# Target: WDR43_Q15061_158_HIVEWNVQTCK (UniProt Q15061)
# Test: probe-labelled cysteine peptide fold change vs DMSO (competition) (log2 fold change); higher = less target engagement (more negative = stronger competition)
# Conditions: THP-1, incubation time: 4 h
# 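Also: competitive profiling in live THP-1 cells: cysteine peptides tagged with an iodoacetamide desthiobiotin (IA-DTB) probe, intensity after compound treatment relative to DMSO-treated cells.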
# WDR43_Q15061_158_HIVEWNVQTCK, sequence (Q15061 whole entry, looked up): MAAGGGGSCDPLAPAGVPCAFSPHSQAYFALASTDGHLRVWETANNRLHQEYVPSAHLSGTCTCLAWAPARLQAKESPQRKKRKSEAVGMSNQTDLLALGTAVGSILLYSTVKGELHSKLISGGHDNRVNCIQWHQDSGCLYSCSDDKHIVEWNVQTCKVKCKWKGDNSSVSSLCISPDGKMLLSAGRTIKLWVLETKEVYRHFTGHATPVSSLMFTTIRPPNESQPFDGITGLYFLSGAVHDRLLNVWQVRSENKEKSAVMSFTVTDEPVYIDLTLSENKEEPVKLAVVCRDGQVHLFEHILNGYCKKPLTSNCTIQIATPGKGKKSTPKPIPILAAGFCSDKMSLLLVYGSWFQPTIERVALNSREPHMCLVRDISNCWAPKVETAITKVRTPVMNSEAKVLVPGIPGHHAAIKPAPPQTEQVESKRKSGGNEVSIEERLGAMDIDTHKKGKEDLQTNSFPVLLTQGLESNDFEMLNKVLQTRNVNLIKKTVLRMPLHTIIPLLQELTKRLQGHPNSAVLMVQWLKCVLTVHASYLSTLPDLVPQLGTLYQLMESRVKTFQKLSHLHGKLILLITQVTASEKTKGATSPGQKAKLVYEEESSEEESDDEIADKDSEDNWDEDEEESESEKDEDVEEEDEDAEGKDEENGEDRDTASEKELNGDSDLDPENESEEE
compound,measurement,setting,value
Cc1cc(C(=O)N2CCCN(C(=O)CCl)CC2)ccc1-c1ccccc1 [compound 10],probe-labelled cysteine peptide fold change,10 µM,-0.0124
same,probe-labelled cysteine peptide fold change,50 µM,-0.0233
